# Among all 360,000 compounds or so, about 11,000 (3.1%) were called active. Roughly 4% stayed inconclusive and do not appear here. What follows is part of a selection rich in actives, with near analogues and random picks from the rest. Values without a mark were called inactive. Calls come from the whole dose curve; as a rule, active = well fitted inhibition curve with a large enough effect; inconclusive = small, poorly fitted or top-dose-only effect; inactive = no such curve, though single readings can be large or run the other way.
# Biological target: Schistosoma mansoni thioredoxin glutathione reductase (TGR) (UniProt Q962Y6)
# Test: qHTS Assay for the Inhibitors of Schistosoma Mansoni Peroxiredoxins; note: nearly all actives have a fitted effect of over 60% in size
# Settings: purified TGR, DTNB reduction, TNB absorbance 405 nm; series mostly up to 114 µM; activity change, negative = inhibition: at the top concentration
# Outline: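 TGR 20 nM + NADPH 100 uM (dispensed conc.), cpd preinc 15 min RT; start with NADPH (500 uM addition) then DTNB (15 mM addition). Kinetic TNB absorbance, 405 nm filter. Four-parameter Hill fit across titration.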
# % is set by controls: 0 for no effect and ±100 for the full control effect; potency is the fitted concentration of half-maximal effect.
Compound,"activity change, negative = inhibition [%]",Potency
COc1ccc(NC(=O)CN(C)C(=O)c2n[nH]c3ccccc23)cc1,1.25,–
Cc1cc(-c2ccc(/C=N/n3cnnc3)o2)c([N+](=O)[O-])cc1C,–,35.5 µM (active)
COc1ccc(-c2nc(Cn3c(=O)cc(C)c4c(C)nn(-c5ccccc5)c43)c(C)o2)cc1OC,5.92,–
CCOc1ccc(OCC)c(NC(=O)c2c(C)nn(-c3ccccc3)c2-n2cccc2)c1,-1.29,–
CCOc1ccc(N(Cc2ccccc2)C(=O)c2nc(S(C)(=O)=O)ncc2Cl)cc1,–,8.91 µM (active)
COc1cc(C(=S)N2CCOCC2)ccc1O,6.25,–
COc1ccccc1C(=O)NCCn1cc(SCc2ccccc2Cl)c2ccccc21,15.5,–
CCc1ccc(NC(=O)Cn2c(=O)n(CCC(=O)NCc3ccc4c(c3)OCO4)c(=O)c3ccccc32)cc1,0.572,–
CCOc1ccc(C2C(C(=O)Nc3ccc(Cl)cc3)=C(C)Nc3nc(C(F)(F)F)nn32)cc1 (centres undefined),-2.26,–
COc1ccc(C(=O)c2oc3ccc(Br)cc3c2NC(C)=O)cc1,13.6,–
CC(=O)Nc1ccc2nc(SCCOc3cc(C)cc(C)c3)sc2c1,-10.3,–
COc1ccc(N2CCN(C3CC(=O)N(c4ccc5c(c4)OCCO5)C3=O)CC2)cc1 (centres undefined),15.7,–
Cc1ccc(-c2cc(C(F)(F)F)c(C#N)c(SCC(=O)Nc3ccccc3)n2)cc1,6.14,–
CCCc1cc(-c2nc(-c3ccc(C)cc3)cs2)ccn1,-0.4,–
Cc1ccc(C2CC(c3cccc(C)c3)n3nc(N)nc3N2)cc1 (centres undefined),4.95,–
CCCn1c2ccccc2c2cnn(CC(=O)NCCCOC(C)C)c(=O)c21,-2.21,–
COc1ccc(N2CCN(Cc3nc4c(c(=O)[nH]c(=O)n4C)n3Cc3ccc(Cl)cc3)CC2)cc1,-14.2,–
CCc1ccc(NC(=O)C2CCCN2S(=O)(=O)c2ccc3nc(-c4ccccc4)[nH]c3c2)cc1 (centres undefined),-9.77,–
CC(C)C(=O)Nc1nc2c(s1)CC(C(C)(C)C)CC2 (centres undefined),-0.633,–
O=C(Nc1ccccc1N1CCCC1)c1ccc2ccccc2c1,-3.6,–
COc1cc(N2C(=O)CSC2=S)cc(OC)c1OC,12.2,–
C/C(=N\NC(=O)c1cc(-c2ccc(O)cc2)nc2ccccc12)c1cccnc1,3.85,–
CC(NC(=O)c1cc(Sc2ccc(F)cc2F)nc2ccccc12)c1ccccc1 (centres undefined),2.43,–
Cc1ccc(-c2csc(-c3c[nH]c4ccccc34)n2)cc1,11.5,–
O=C(c1ccc(Cl)s1)N(Cc1nnc(-c2ccccc2Cl)o1)C1CC1,-7.47,–

Compound,"activity change, negative = inhibition [%]",Potency
CCOc1ccc(NC(=O)c2c(NC(=O)Cc3ccccc3)sc3c2CCC(C)C3)cc1 (centres undefined),-1.16,–
Fc1cccc(Cl)c1CSc1ccc(-c2ccco2)nn1,–,17.8 µM (active)
CCn1cc(C(=O)OCC(=O)Nc2cc(C)cc(C)c2)c(=O)c2ccc(C)nc21,6.93,–
Cc1cccc(NC(=O)C(C)SCc2ccccc2)c1 (centres undefined),-15.1,–
CCOc1ccc(NC(=O)c2c(NCc3cccc(OC)c3OC)sc3c2CCC3)cc1,-3.15,–
COc1ccc(/C=C(\C#N)C(=O)OCC(=O)N(C)C2CCS(=O)(=O)C2)cc1 (centres undefined),-0.0993,–
CCOC(=O)C1=C(c2ccccc2)Nc2ncnn2C1c1ccc(Cl)cc1 (centres undefined),0.261,–
Cc1csc2nc(COC(=O)c3ccc(NC(=O)COc4ccccc4F)cc3)cc(=O)n12,2.87,–
COc1ccc(NC(=O)CCC(=O)Nc2cc(OC)c(NC(=O)c3ccco3)cc2OC)c(OC)c1,1.32,–
Cc1ccccc1-c1nnc(SCC(=O)NCc2ccc3c(c2)OCO3)n1C,-18.6,–
CCN(CC)CCNC(=O)CN1N=C(c2ccc(OC)cc2)CCC1=O,0.497,–
COc1cc(NC(=O)Nc2ccc(C)cc2)cc([N+](=O)[O-])c1,-6.62,–
CC(=O)Nc1c(C)nn(-c2ccccc2)c1N1CCC(C(=O)Nc2cc(Cl)ccc2C)CC1,-5.66,–
COC(=O)c1ccccc1SC1CC(=O)N(c2cccc(C)c2)C1=O (centres undefined),–,50.1 µM (active)
COc1ccccc1OCC(=O)OCc1cc(-c2ccco2)on1,–,56.2 µM (active)
CCC1=Nc2cc(C(=O)NCC(C)c3ccccc3)ccc2Sc2ccc(C)cc21 (centres undefined),4.73,–
Cn1nnnc1SCCCNCc1ccc(Cl)cc1,-2.62,–
C/C(CC1CC(C)(C)OC1=O)=N/Nc1nc(-c2ccccc2)cs1 (centres undefined),-10.8,–
O=C(NC(=S)Nc1ccc(NC(=O)c2cccs2)cc1)c1ccc([N+](=O)[O-])cc1,1.64,–
CSc1nc(-c2ccc(F)cc2)nc2c1Cc1c(CO)cnc(C)c1O2,-3.94,–
O=C(Cc1ccc(Cl)cc1)NC(=S)Nc1ccccc1O,-7.71,–
COc1cc(C2C3C(=O)N(c4ccccc4)C(=O)C3ON2c2ccccc2)ccc1O (centres undefined),-32.2,–
N#Cc1nc(/C=C/c2ccc(F)cc2)oc1NCc1ccc(F)cc1,0.688,–
CCCC12CN3CC(C)(CN(C1)C3c1ccccc1Cl)C2=O (centres undefined),8.29,–
O=C(CSc1ccc(-c2ccc(F)cc2)nn1)Nc1ccc2c(c1)OCCO2,7.31,–

Compound,"activity change, negative = inhibition [%]",Potency
COc1ccccc1C1=Nc2cccc3cccc(c23)N1,-6.48,–
COc1ccc(CC(=O)Nc2ccc(-c3nc4ccccc4s3)c(C)c2)cc1,6.41,–
CC(=O)Nc1ccc(NC(=O)CCCc2nc(-c3ccc(C(C)(C)C)cc3)no2)cc1,0.679,–
CC(C)CCN1CCN(C/C=C/c2ccco2)CC1CCO (centres undefined),–,25.1 µM (active)
CC(C)(C)Nc1c(-c2cccs2)nc2ccccn12,–,50.1 µM (active)
COc1cc(Cn2c(N)c(C(=O)NCc3ccco3)c3nc4ccccc4nc32)cc(OC)c1OC,–,7.08 µM (active)
CC(=O)c1cccc(NC(=O)c2nc(-c3ccccc3)n(-c3cccc(C)c3)n2)c1,-6.73,–
CCC(CC)c1nn2cc(-c3ccccc3)nc2s1,12.9,–
CCCCc1ccc(NC(=S)NCCCN2CCOCC2)cc1,–,50.1 µM (active)
O=C(NCCc1ccc(Cl)cc1)c1ccc2nc(CCc3ccccc3)oc2c1,11.9,–
COc1cc(NC(=O)c2noc3c2CSc2ccccc2-3)cc(OC)c1OC,–,0.794 µM (active)
Cc1ccc(C(=O)N2CCc3cc(CNC(=O)c4ccc(Br)cc4)ccc32)cc1,2.43,–
Cc1nnc(N2CCCC(C(=O)NCCN(C)C)C2)c2nn(-c3ccccc3)c(C)c12 (centres undefined),38.7,–
O=C(NCc1ccco1)c1cnn2c(C(F)(F)F)cc(-c3ccco3)nc12,–,50.1 µM (active)
COc1ccc(OC)c(NC(=O)CN2CCCN(Cc3cc(C)ccc3C)S2(=O)=O)c1,0.344,–
CC1CCCN(CC(O)COCc2ccccc2)C1 (centres undefined),1.25,–
CC1CCC(NS(=O)(=O)c2ccc3c(c2)n(C)c(=O)c(=O)n3C)CC1 (centres undefined),6.06,–
O=C1CSC(=S)N1c1ccc(O)cc1,-0.744,–
Cc1ccc(C)n1NC(=O)c1ccc([N+](=O)[O-])cc1,-23.3,–
Cc1ccc(Nc2nc3ccccc3nc2-n2nc(C)cc2C)c(Cl)c1,1.74,–
Cc1cc(C)nc(S/C=C/C(=O)c2ccccc2)n1,–,1.12 µM (active)
CN(C)S(=O)(=O)c1ccc(N/C=C(\[N+](=O)[O-])S(=O)(=O)c2ccccc2)cc1,–,14.1 µM (active)
O=C(COc1ccccc1F)OCc1cc(=O)n2nc(C3CCCCC3)sc2n1,1.42,–
COc1ccc(OC)c(NC(=S)N2CCc3ccccc3C2)c1,9.21,–
CC1=C(C(=O)Nc2ccccc2)C(c2ccc(C)cc2)n2nc(SCc3ccccc3C)nc2N1 (centres undefined),4.56,–

Compound,"activity change, negative = inhibition [%]",Potency
COc1ccc(OCC(=O)Nc2nnc(-c3ccco3)s2)cc1,–,28.2 µM (active)
C=C(C)Cn1c(SCC(=O)NCc2ccco2)nc2sc3c(c2c1=O)CCC3,–,44.7 µM (active)
Cc1ccc(Cl)cc1N1CCN(C(=O)C2CCC(CNS(=O)(=O)c3cccs3)CC2)CC1 (centres undefined),0.707,–
Cc1nnsc1S(=O)(=O)Cc1ccccc1Cl,-2.4,–
Cc1oc2ncn(CC(C)C)c(=O)c2c1C(=O)N1CCN(c2ccccc2F)CC1,5.16,–
CC(=O)N1c2ccc(S(=O)(=O)N3CCCCCC3)cc2CC1C(=O)NCc1ccccc1C (centres undefined),1.56,–
CC(OC(=O)c1ccc2noc(-c3ccccc3)c2c1)C(N)=O (centres undefined),–,35.5 µM (active)
CC(C)N1C(=O)N(c2ccccc2)C(C)(O)CC1(C)C (centres undefined),0.967,–
COc1cccc(Nc2nc3ccccc3c3nncn23)c1,1.24,–
Cc1ccc(C(=O)Nc2ccc(OCc3cc(=O)n4c(C)csc4n3)cc2)cc1,0.173,–
O=C(CSc1ccc(-c2ccccn2)nn1)Nc1ccccc1,1.31,–
Cc1cc(O)c(C(c2ccccc2)N2CCN(c3ccccc3F)CC2)c(=O)n1Cc1ccco1 (centres undefined),–,3.16 µM (active)
CC(=O)Nc1ccc(N2C(=O)CC(Sc3nccc(C)n3)C2=O)cc1 (centres undefined),-33.9,–
CCCCN(C)CCCNC(=O)CN1N=C(c2ccc(OC)cc2)CCC1=O,2.84,–
Cc1cccc(NC(=O)c2ccc(F)c(S(=O)(=O)N(C)C3CCCCC3)c2)c1,2.07,–
Cc1ccccc1N1C(=O)C2ON(c3ccccc3)C(c3ccncc3)C2C1=O (centres undefined),–,44.7 µM (active)
COc1cccc(NC(=O)N2CCCC2C(=O)NC2CCCCC2)c1 (centres undefined),4.18,–
C/C(=N\NC(=O)c1ccc2ccccc2c1)c1cccnc1,-1.51,–
C=CCOC(=O)C1=C[C@@H](c2ccccc2)C[C@@H](OCc2ccc(CO)cc2)O1,-32,–
O=C(c1ccc(Br)cc1)N(Cc1cccs1)c1ccc(F)cc1,-2.63,–
Cc1nnc(NC(=O)C(c2ccccc2)c2ccccc2)s1,-4.87,–
O=C(CSc1nc2ccc(Nc3nc(N4CCOCC4)nc(N4CCOCC4)n3)cc2s1)NCc1ccco1,-26.5,–
Cc1ccc(S(=O)(=O)N2CCC(C(=O)N[C@@H](C)C(=O)NCc3ccco3)CC2)cc1,-19.9,–
CN1C(=O)CC(N2CCN(c3ccccn3)CC2)C1=O (centres undefined),1.89,–
